# Key:
# Assay in all cases: DAPPL (digital affinity profiling via proximity ligation, sequencing); 10 mM Tris-HCl pH 7.5, 50 mM NaCl, 1 mM DTT, 4% glycerol, room temperature, 30 min; GST-TFs on glutathione beads, 16-mer random dsDNA library, 0.1% formaldehyde crosslink after washing; high values mean tight binding
# [1] = target: T1, FEV (Homo sapiens, UniProt Q99581 1-238); details: protein: recombinant; tags: N-terminal GST; dsDNA, one strand shown
# T1 sequence: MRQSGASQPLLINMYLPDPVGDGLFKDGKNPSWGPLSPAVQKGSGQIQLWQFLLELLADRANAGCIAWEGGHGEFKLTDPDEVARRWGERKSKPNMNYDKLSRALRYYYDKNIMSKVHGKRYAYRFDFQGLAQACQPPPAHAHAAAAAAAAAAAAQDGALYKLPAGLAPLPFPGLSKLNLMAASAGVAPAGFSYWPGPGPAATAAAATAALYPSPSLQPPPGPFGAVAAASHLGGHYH
# Summary of the method: (§1)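 The binding signal reported is, for every hexamer, its read frequency for a factor over its read frequency for the tag-only sample. Reads came from pools of yeast-expressed, GST-fused human transcription factors on glutathione beads, barcoded with DNA and mixed with that sample, which were incubated with 200 nmole of a random double-stranded 16-mer DNA library in Tris/NaCl/DTT/glycerol buffer at room temperature for 30 min. After washing, the pools were crosslinked with 0.1% formaldehyde, proximity-ligated with BsaI/T4 ligase for 1 h at 37 °C, PCR-amplified and sequenced on an Illumina NextSeq500.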
# [2] = target: ETV5 (Homo sapiens, UniProt P41161 1-510); details: protein: recombinant; tags: N-terminal GST; dsDNA, one strand shown
# Summary of the method: as §1
# [3] = target: HSF1 (Homo sapiens, UniProt Q00613 1-529); details: protein: recombinant; tags: N-terminal GST; chain copies: 3; dsDNA, one strand shown
# Summary of the method: as §1
# [4] = target: T2, SPIC (Homo sapiens, UniProt Q8N5J4 1-248); details: protein: recombinant; tags: N-terminal GST; dsDNA, one strand shown
# T2 sequence: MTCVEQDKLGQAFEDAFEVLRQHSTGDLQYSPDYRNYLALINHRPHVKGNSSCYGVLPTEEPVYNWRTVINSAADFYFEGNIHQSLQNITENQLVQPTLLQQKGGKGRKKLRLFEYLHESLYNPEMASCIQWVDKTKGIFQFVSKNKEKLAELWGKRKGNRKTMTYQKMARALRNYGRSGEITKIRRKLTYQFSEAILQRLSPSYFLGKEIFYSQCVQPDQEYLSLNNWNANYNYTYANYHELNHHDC
# Summary of the method: as §1
# [5] = target: ELF4 (Homo sapiens, UniProt Q99607 1-663); details: protein: recombinant; tags: N-terminal GST; dsDNA, one strand shown
# Summary of the method: as §1
# [6] = target: T3, ELK4 (Homo sapiens, UniProt P28324-2 1-405); details: protein: recombinant; tags: N-terminal GST; dsDNA, one strand shown
# T3 sequence: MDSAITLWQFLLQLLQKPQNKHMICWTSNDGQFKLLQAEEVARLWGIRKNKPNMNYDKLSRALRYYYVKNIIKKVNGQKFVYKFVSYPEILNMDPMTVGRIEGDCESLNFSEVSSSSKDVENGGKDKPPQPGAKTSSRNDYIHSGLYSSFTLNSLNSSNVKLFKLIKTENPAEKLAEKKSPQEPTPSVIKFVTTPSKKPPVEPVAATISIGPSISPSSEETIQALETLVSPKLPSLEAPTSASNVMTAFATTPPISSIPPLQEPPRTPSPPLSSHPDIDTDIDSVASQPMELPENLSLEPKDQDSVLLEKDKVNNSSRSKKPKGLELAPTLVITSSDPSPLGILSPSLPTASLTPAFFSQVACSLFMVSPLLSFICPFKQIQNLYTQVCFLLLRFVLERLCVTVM
# Summary of the method: as §1
# [7] = target: T4, ETV2 (Homo sapiens, UniProt O00321 1-342); details: protein: recombinant; tags: N-terminal GST; dsDNA, one strand shown
# T4 sequence: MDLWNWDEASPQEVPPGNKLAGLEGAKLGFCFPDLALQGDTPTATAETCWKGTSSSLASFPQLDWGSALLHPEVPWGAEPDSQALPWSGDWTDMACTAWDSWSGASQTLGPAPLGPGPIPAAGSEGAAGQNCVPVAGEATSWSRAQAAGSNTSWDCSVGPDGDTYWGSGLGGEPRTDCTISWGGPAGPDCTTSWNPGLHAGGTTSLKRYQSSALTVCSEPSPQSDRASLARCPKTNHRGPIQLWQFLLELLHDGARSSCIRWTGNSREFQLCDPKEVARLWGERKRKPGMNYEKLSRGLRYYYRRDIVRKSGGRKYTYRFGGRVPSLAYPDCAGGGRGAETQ
# Summary of the method: as §1
# [8] = target: T5, ELF3 (Homo sapiens, UniProt P78545 1-371); details: protein: recombinant; tags: N-terminal GST; dsDNA, one strand shown
# T5 sequence: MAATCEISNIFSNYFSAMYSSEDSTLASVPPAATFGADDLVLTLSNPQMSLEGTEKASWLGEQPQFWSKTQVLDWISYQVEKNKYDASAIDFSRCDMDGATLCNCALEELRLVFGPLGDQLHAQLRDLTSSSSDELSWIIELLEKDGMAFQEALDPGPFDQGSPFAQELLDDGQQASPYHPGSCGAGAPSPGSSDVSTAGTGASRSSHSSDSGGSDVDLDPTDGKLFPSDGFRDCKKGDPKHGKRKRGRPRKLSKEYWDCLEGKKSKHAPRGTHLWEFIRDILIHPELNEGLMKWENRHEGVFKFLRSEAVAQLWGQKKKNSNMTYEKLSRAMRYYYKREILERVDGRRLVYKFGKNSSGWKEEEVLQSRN
# Summary of the method: as §1
# [9] = target: CRX (Homo sapiens, UniProt O43186 1-299); details: protein: recombinant; tags: N-terminal GST; dsDNA, one strand shown
# Summary of the method: as §1
# [10] = target: ETV1 (Homo sapiens, UniProt P50549 1-477); details: protein: recombinant; tags: N-terminal GST; dsDNA, one strand shown
# Summary of the method: as §1
# [11] = target: T6, ERF (Homo sapiens, UniProt P50548 1-548); details: protein: recombinant; tags: N-terminal GST; dsDNA, one strand shown
# T6 sequence: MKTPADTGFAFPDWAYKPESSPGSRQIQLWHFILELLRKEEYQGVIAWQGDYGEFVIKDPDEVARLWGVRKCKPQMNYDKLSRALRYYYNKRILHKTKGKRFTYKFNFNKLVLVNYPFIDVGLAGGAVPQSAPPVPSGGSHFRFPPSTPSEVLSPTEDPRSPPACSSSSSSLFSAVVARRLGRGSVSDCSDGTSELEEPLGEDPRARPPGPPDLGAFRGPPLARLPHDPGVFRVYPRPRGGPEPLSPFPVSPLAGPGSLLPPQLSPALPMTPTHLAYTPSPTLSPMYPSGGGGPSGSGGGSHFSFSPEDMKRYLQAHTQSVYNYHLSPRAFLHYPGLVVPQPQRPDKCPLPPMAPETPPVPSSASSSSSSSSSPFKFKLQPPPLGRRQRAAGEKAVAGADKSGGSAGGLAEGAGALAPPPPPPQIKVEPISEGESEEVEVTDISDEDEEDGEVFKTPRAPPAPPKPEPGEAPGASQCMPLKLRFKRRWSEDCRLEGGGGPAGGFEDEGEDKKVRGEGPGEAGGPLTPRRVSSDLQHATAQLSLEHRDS
# Summary of the method: as §1
# [12] = target: T7, ETV3L (Homo sapiens, UniProt Q6ZN32 1-361); details: protein: recombinant; tags: N-terminal GST; dsDNA, one strand shown
# T7 sequence: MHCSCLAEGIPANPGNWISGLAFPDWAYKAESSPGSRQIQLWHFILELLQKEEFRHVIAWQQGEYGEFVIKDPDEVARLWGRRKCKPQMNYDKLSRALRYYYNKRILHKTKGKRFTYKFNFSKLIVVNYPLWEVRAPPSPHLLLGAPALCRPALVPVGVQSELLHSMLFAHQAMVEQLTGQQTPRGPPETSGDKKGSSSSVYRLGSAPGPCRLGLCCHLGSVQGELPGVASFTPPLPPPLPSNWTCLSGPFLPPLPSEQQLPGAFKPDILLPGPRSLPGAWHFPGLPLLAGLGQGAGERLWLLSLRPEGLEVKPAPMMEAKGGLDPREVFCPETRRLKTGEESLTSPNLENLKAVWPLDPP
# Summary of the method: as §1
# [13] = target: T8, ETS2 (Homo sapiens, UniProt P15036 1-469); details: protein: recombinant; tags: N-terminal GST; dsDNA, one strand shown
# T8 sequence: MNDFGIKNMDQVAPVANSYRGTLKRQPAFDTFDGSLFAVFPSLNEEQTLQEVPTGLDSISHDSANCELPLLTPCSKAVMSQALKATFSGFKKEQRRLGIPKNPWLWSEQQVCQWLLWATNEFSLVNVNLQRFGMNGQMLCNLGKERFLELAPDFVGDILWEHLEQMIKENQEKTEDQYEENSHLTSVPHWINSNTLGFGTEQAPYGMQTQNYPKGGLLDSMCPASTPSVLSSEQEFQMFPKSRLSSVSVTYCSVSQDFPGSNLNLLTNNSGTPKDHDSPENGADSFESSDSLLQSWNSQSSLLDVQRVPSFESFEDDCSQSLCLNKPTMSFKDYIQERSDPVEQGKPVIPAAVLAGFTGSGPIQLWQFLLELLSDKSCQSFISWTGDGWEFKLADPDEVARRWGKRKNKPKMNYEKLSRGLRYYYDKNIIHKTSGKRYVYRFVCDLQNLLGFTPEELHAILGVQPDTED
# Summary of the method: as §1
# [14] = target: T9, SPDEF (Homo sapiens, UniProt O95238 1-335); details: protein: recombinant; tags: N-terminal GST; dsDNA, one strand shown
# T9 sequence: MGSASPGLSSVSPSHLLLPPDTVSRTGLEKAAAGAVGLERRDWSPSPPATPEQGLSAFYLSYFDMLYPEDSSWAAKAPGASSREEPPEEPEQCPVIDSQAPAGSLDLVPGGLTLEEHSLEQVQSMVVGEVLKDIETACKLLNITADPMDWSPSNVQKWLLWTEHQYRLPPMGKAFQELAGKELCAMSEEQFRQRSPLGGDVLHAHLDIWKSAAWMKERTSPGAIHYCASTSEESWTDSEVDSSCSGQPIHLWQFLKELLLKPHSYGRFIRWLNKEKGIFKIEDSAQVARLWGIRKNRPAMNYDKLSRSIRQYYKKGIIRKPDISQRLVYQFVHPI
# Summary of the method: as §1
# [15] = target: T10, ETV7 (Homo sapiens, UniProt Q9Y603 1-341); details: protein: recombinant; tags: N-terminal GST; dsDNA, one strand shown
# T10 sequence: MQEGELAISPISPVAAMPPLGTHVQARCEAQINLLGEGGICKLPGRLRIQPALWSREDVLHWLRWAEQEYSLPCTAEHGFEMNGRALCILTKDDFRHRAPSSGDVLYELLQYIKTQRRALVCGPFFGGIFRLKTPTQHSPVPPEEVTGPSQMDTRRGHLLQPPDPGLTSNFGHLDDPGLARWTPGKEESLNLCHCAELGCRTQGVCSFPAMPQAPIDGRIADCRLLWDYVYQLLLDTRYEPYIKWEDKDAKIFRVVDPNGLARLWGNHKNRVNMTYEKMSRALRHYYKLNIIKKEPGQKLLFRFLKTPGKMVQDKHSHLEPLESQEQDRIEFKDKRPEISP
# Summary of the method: as §1
# [16] = target: T11, ELF5 (Homo sapiens, UniProt Q9UKW6-2 1-255); details: protein: recombinant; tags: N-terminal GST; dsDNA, one strand shown
# T11 sequence: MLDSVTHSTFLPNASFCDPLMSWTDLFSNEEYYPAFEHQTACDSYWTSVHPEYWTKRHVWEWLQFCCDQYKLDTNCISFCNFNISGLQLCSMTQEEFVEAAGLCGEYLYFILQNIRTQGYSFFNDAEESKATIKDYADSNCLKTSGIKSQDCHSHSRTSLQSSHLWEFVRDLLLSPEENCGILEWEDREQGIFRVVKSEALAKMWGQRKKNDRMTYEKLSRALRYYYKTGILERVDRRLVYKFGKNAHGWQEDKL
# Summary of the method: as §1
# [17] = target: T12, ETV3 (Homo sapiens, UniProt P41162-2 1-143); details: protein: recombinant; tags: N-terminal GST; dsDNA, one strand shown
# T12 sequence: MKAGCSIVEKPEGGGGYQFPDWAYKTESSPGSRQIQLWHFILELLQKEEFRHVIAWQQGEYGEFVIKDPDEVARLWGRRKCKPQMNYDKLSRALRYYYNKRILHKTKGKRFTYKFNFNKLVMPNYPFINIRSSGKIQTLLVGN
# Summary of the method: as §1
# [18] = target: ETV6 (Homo sapiens, UniProt P41212 1-452); details: protein: recombinant; tags: N-terminal GST; dsDNA, one strand shown
# Summary of the method: as §1
# Sequence of ELF4 (Q99607 whole entry): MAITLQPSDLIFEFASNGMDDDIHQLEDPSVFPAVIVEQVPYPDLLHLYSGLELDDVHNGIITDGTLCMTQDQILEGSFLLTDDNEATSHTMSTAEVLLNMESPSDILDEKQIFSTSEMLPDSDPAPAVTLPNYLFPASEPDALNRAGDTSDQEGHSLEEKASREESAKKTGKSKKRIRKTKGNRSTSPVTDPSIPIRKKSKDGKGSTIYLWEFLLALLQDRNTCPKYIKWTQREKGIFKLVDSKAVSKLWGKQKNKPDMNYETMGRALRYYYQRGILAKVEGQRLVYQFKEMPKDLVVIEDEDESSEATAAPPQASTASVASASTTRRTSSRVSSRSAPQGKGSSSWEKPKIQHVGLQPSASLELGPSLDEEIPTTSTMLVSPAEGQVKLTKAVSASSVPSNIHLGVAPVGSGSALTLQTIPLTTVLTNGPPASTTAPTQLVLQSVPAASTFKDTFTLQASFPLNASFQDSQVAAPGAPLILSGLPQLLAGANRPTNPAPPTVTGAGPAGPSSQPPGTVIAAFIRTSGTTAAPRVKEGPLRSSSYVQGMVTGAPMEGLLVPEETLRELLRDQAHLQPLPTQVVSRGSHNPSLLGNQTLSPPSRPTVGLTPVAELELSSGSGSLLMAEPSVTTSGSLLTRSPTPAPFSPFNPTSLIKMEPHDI
# Sequence of ETV6 (P41212 whole entry): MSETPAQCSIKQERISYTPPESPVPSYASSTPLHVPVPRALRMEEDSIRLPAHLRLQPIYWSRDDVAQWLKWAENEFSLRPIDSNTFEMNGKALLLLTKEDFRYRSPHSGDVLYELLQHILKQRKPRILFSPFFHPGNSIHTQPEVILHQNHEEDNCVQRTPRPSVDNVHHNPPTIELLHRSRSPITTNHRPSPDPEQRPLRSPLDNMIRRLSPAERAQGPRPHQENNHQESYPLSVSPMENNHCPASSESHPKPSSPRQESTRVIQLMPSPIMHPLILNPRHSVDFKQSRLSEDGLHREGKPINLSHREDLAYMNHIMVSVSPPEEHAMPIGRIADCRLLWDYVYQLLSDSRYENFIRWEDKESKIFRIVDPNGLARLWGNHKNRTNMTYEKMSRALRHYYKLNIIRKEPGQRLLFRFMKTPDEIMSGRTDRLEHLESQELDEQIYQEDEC
# Sequence of ETV5 (P41161 whole entry): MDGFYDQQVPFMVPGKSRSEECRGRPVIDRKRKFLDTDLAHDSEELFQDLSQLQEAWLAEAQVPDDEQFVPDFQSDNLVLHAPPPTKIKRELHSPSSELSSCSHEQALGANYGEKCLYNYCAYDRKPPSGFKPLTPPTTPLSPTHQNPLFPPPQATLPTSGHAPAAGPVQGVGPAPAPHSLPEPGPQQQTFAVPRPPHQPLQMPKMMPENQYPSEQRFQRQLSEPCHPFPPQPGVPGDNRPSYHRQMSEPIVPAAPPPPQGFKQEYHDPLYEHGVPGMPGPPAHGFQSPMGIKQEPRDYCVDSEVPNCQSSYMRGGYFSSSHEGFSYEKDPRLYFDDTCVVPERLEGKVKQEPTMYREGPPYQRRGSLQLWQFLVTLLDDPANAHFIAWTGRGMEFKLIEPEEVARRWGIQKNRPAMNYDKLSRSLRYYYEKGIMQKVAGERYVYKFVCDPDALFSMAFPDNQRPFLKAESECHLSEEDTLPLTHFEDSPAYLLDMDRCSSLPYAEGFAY
# Sequence of HSF1 (Q00613 whole entry): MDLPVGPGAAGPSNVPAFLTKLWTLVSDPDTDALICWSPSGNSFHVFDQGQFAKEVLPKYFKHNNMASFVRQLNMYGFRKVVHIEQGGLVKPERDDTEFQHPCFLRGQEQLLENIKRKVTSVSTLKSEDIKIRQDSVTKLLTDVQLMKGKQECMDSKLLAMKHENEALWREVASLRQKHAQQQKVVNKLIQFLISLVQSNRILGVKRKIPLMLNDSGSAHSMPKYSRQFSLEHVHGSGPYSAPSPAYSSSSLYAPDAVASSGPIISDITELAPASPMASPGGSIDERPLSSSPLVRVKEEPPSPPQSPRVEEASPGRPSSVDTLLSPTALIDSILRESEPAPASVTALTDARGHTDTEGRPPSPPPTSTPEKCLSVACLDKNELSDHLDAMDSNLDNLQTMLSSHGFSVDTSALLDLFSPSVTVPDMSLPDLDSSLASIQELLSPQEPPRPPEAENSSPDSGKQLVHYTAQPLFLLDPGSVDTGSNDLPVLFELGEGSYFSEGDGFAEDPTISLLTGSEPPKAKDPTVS
# Sequence of ETV1 (P50549 whole entry): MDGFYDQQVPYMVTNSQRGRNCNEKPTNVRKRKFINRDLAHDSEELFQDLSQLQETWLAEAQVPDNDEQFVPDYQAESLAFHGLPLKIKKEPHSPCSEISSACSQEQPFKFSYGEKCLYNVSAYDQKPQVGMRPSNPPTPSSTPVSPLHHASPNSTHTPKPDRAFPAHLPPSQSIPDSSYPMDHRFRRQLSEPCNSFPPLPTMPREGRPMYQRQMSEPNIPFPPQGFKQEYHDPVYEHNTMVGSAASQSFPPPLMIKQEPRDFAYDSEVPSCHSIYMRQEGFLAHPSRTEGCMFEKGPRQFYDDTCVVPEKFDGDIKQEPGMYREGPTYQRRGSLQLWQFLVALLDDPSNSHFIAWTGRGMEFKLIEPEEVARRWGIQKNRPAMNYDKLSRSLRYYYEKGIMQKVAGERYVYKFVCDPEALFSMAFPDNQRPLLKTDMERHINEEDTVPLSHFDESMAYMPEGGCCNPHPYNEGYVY
# Sequence of CRX (O43186 whole entry): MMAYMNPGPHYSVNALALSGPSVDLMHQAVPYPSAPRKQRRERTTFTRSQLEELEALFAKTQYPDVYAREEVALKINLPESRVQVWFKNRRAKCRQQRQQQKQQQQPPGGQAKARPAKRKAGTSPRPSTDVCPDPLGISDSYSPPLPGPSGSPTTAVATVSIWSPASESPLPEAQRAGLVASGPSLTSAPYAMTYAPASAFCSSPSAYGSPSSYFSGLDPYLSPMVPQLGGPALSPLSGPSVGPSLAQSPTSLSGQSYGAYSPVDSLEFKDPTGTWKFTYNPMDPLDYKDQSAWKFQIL
sequence,measurement,setting,value
TTTCGA,binding signal,[1],"1.48 fold enrichment (6-mer frequency, TF over GST control)"
same,binding signal,[2],"1.54 fold enrichment (6-mer frequency, TF over GST control)"
same,binding signal,[3],"2.5 fold enrichment (6-mer frequency, TF over GST control)"
same,binding signal,[4],"1.18 fold enrichment (6-mer frequency, TF over GST control)"
same,binding signal,[5],"1.57 fold enrichment (6-mer frequency, TF over GST control)"
same,binding signal,[6],"1.5 fold enrichment (6-mer frequency, TF over GST control)"
same,binding signal,[7],"1.32 fold enrichment (6-mer frequency, TF over GST control)"
same,binding signal,[8],"1.39 fold enrichment (6-mer frequency, TF over GST control)"
same,binding signal,[9],"1.86 fold enrichment (6-mer frequency, TF over GST control)"
same,binding signal,[10],"1.5 fold enrichment (6-mer frequency, TF over GST control)"
same,binding signal,[11],"1.61 fold enrichment (6-mer frequency, TF over GST control)"
same,binding signal,[12],"1.54 fold enrichment (6-mer frequency, TF over GST control)"
same,binding signal,[13],"1.42 fold enrichment (6-mer frequency, TF over GST control)"
same,binding signal,[14],"1.34 fold enrichment (6-mer frequency, TF over GST control)"
same,binding signal,[15],"1.29 fold enrichment (6-mer frequency, TF over GST control)"
same,binding signal,[16],"1.42 fold enrichment (6-mer frequency, TF over GST control)"
same,binding signal,[17],"1.41 fold enrichment (6-mer frequency, TF over GST control)"
same,binding signal,[18],"1.33 fold enrichment (6-mer frequency, TF over GST control)"
